# Laboratory results published in PubChem BioAssay (NCATS).
# Where “and” joins values, the source holds several entries; their conditions need not be identical. Identical values can stand only once. Inconclusive results are not listed. A call without a number means that no potency is given here. Calls of active or inactive are those of the source. Unless noted, calls follow the shape of the dose curve; as a rule, active = well fitted curve in the direction sought with a large enough effect; inconclusive = small, poorly fitted or top-dose-only effect, or another doubt; inactive = no such curve, though single readings can be large; an effect the other way counts as inactive or inconclusive.
# How the values were obtained:
# [1] = system: Zika virus NS2B-NS3 protease (unlinked complex); assay: Primary screen GU Rhodamine qHTS for Zika virus inhibitors: Unlinked NS2B-NS3 protease assay (AID 1347159); also: nearly all actives have a fitted effect of over 60% in size; also: potency is read from the fitted curve at half-maximal effect
# Summary of the method: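 A qHTS format was used, with compound concentrations ranging up to 114 microM. Each compound was preincubated with 25 nM NS2B-NS3 protease, and the substrate was then added at 1.5 microM. Curves were fitted with a 4-parameter Hill model.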
# [2] = system: Zika virus NS2B-NS3 protease (linked construct); assay: Primary screen NINDS Rhodamine qHTS for Zika virus inhibitors (AID 1347160); also: nearly all actives have a fitted effect of over 55% in size; also: potency is read from the fitted curve at half-maximal effect
# Summary of the method: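 Kinetic fluorescence (Ex 480 nm, Em 540 nm) over 15 min with 1.5 microM Rhodamine110 peptide and 25 nM linked protease.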
# [3] = target: Luciferin 4-monooxygenase (Photinus pyralis) (UniProt P08659); assay: Primary firefly luciferase (FLuc) qHTS assay for identification of artifact compounds. (AID 1845220); also: nearly all actives have a fitted effect of over 60% in size
# Summary of the method: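 Titrated compounds were incubated 15 min at RT, protected from light, with luciferin and ATP at 10 uM; reaction started with 10 nM FLuc, luminescence imaged at 5 min, and concentration-response fitted by Hill equation.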
# [4] = Primary fluorescence-based thiol-reactive (MSTI) qHTS assay for identification of artifact compounds. (AID 1845221);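 also: thiol-reactive compounds lower the probe fluorescence signal; nearly all actives have a fitted effect of over 65% in size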
# Summary of the method: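 A multi-concentration qHTS design tested compounds against 4 uM MSTI, pH 7.4 phosphate-buffered saline. Plates were protected from light for 1 h at room temperature before imaging fluorescence.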
# [5] = system: Nanoluciferase (engineered Oplophorus gracilirostris luciferase); assay: Primary Nanoluciferase (NLuc) qHTS assay for identification of artifact compounds. (AID 1845222);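 also: NLuc secreted into diluted conditioned medium of S16 cells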
# Summary of the method: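 qHTS format, against NLuc in S16 cell-conditioned medium. Nano-Glo substrate 1:100 was added after 15 min at room temperature. Luminescence was taken after a further 5 min.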
# C33A = assay: Primary qHTS to identify gynecologic anti-cancer compounds using libraries of approved drugs and bioactive compounds (AID 1345084); conditions: Gynecologic cancer cell panel viability, ATPlite luminescence, 48 h; series mostly up to 57.5 µM; also: nearly all actives have a fitted effect of over 55% in size; also: potency is read from the fitted curve at half-maximal effect
# Summary of the method: (§1)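 ATP-based viability (ATPlite), 1,000 cells/well, 16 h pre-incubation, 48 h compound at 37 C, 5% CO2, 15 min RT before read.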
# CASKI = assay: as above; conditions: Gynecologic cancer cell panel viability, ATPlite luminescence, 48 h; series mostly up to 57.5 µM
# Summary of the method: as §1
# Es-2 = assay: as above; conditions: Gynecologic cancer cell panel viability, ATPlite luminescence, 48 h; series mostly up to 57.5 µM
# Summary of the method: as §1
# HeLa = assay: as above; conditions: Gynecologic cancer cell panel viability, ATPlite luminescence, 48 h; series mostly up to 57.5 µM
# Summary of the method: as §1
# Hek293T = assay: as above; conditions: Gynecologic cancer cell panel viability, ATPlite luminescence, 48 h, control line for the selectivity index; series mostly up to 57.5 µM
# Summary of the method: as §1
# JEG-3 = assay: as above; conditions: Gynecologic cancer cell panel viability, ATPlite luminescence, 48 h; series mostly up to 57.5 µM
# Summary of the method: as §1
# OV90 = assay: as above; conditions: Gynecologic cancer cell panel viability, ATPlite luminescence, 48 h; series mostly up to 57.5 µM
# Summary of the method: as §1
# Tov112D = assay: as above; conditions: Gynecologic cancer cell panel viability, ATPlite luminescence, 48 h; series mostly up to 57.5 µM
# Summary of the method: as §1
# [6] = target: Calcium and integrin-binding protein 1 (Homo sapiens) (UniProt Q99828); assay: Primary qHTS for Identification of Calcium Integrin Binding Protein 1 (CIB1) Competitor (AID 1508620);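 also: GST tagged CIB1 binding a fluorescein labelled alphaIIb integrin peptide tracer; top concentration of the series differs between compounds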
# Calcium and integrin-binding protein 1 (Homo sapiens), sequence (Q99828 whole entry, looked up): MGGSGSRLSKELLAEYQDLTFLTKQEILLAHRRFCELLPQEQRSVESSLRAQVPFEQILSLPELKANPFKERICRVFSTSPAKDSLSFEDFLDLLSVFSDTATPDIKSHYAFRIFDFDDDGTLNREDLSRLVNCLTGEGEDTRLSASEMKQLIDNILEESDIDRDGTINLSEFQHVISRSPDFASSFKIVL
# Summary of the method: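 Fluorescence polarization competition: GST-tagged CIB1 (1 uM final) preincubated with compound 15 min at room temperature, then FITC-labelled alphaIIb peptide (100 nM final) added. After 15 min at room temperature, polarization read at Ex 480/Em 540.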
# [7] = Primary qHTS for inhibitors of nuclear receptor binding SET domain protein 2 (NSD2) in an isogenic RCH-ACV NSD2 p.E1099K mutant (9B) (AID 1645876); also: nearly all actives have a fitted effect of over 70% in size; also: potency is read from the fitted curve at half-maximal effect
# [8] = Primary qHTS for inhibitors of nuclear receptor binding SET domain protein 2 (NSD2) in an RCH-ACV wild type WT cells (2C) (AID 1645877); also: nearly all actives have a fitted effect of over 70% in size; also: potency is read from the fitted curve at half-maximal effect
# [9] = target: Glutathione peroxidase 1 (Homo sapiens) (UniProt P07203); assay: Primary qHTS Assay for Inhibitors of Recombinant Selenoprotein Glutathione Peroxidase 1 (GPX1) (AID 1845191); also: nearly all actives have a fitted effect of over 65% in size
# Glutathione peroxidase 1 (Homo sapiens), sequence (P07203 whole entry, looked up): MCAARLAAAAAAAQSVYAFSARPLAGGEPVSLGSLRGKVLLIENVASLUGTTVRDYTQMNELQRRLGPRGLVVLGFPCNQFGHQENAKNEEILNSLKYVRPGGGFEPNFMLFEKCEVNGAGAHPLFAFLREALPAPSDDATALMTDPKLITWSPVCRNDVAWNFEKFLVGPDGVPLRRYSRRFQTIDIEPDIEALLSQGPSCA
# Summary of the method: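 GR-coupled assay: compounds preincubated 30 min at room temperature with GPX1, then reaction started with CHP; final 10 nM GPX1, 1 mM GSH, 0.5 mM CHP, 0.5 mM NADPH, 100 nM GR, 0.01% BSA, pH 7.5 Tris buffer. NADPH fluorescence (340/450 nm) read at 0 and 15 min.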
# [10] = qHTS drug screen for cell cycle checkpoint inhibitors in PARPi-resistant BRCA-mutant ovarian cancer cell lines. (AID 1963452; calls by dose curve); conditions: PEO1/OlaR viability, CellTiter-Glo luminescence, 96 h, stronger effect = lower value
# Summary of the method: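 PEO1, PEO4 and PEO1/OlaR ovarian cancer cells, 600 per well, exposed 96 h at 37C to a dilution series. Viability read by CellTiter-Glo luminescence, normalized to DMSO and empty wells; activity summarized as Z-AUC.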
# [11] = P-glycoprotein substrates identified in KB-8-5-11 adenocarcinoma cell line, qHTS therapeutic library screen (AID 1346987); also: potency is read from the fitted curve at half-maximal effect; nearly all actives have a fitted effect of over 65% in size
# Summary of the method: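 P-gp-mediated resistance screen: KB-8-5-11 cells treated 72 h with compounds in dose-response. CellTiter-Glo viability.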
# [12] = target: Phospholipid hydroperoxide glutathione peroxidase GPX4 (Homo sapiens) (UniProt P36969); assay: Primary qHTS Assay for Inhibitors of Recombinant Selenoprotein Glutathione Peroxidase 4 (GPX4) (AID 1845192); conditions: outcome: dose series up to 50 µM unless noted; also: nearly all actives have a fitted effect of over 65% in size
# Phospholipid hydroperoxide glutathione peroxidase GPX4 (Homo sapiens), sequence (P36969 whole entry, looked up): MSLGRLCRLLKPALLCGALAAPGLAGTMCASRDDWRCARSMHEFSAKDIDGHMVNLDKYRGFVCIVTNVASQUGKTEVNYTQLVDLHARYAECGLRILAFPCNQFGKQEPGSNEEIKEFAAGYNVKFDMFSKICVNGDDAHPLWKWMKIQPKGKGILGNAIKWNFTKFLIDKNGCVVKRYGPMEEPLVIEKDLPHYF
# Summary of the method: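 GR-coupled assay: recombinant GPX4 preincubated 30 min with compound at room temperature; final 200 nM GPX4, 1 mM GSH, 0.5 mM cumene hydroperoxide, 0.5 mM NADPH, 100 nM GR, 0.01% BSA, pH 7.5 Tris. NADPH fluorescence (340/450 nm) read at 0 and 15 min.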
# [13] = measured here: PEO1 parental Z-AUC
compound,measurement,setting,value
CN([C@H]1c2cc(OCCCC(F)(F)F)ccc2OC(C)(C)[C@@H]1O)S(C)(=O)=O,Potency,[1],inactive
same,Potency,[2],inactive
same,Potency,[3],inactive
same,Potency,[4],inactive
same,Potency,[5],inactive
same,Potency,C33A,inactive
same,Potency,CASKI,inactive
same,Potency,Es-2,inactive
same,Potency,HeLa,inactive
same,Potency,Hek293T,inactive
same,Potency,JEG-3,inactive
same,Potency,OV90,inactive
same,Potency,Tov112D,inactive
N#C[C@@H]1C[C@@H]2C[C@@H]2N1C(=O)[C@@H](N)C12CC3CC(CC(O)(C3)C1)C2,Potency,[1],inactive
same,Potency,[2],inactive
same,outcome,[6],inactive
same,Potency,[7],inactive
same,Potency,[8],inactive
same,Potency,[9],inactive
same,Potency,[3],inactive
same,Potency,[4],inactive
same,Potency,[5],inactive
same,Z-AUC,[10],-0.557 (inactive)
same,Z-AUC,[10]; [13],0.593
same,Z-AUC,[10]; measured here: PEO4 Z-AUC,-0.565
same,Potency,C33A,inactive
same,Potency,CASKI,inactive
same,Potency,Es-2,inactive
same,Potency,HeLa,inactive
same,Potency,Hek293T,inactive
same,Potency,JEG-3,inactive
same,Potency,OV90,inactive
same,Potency,Tov112D,inactive
O=C(Nc1cccc(C(F)(F)F)c1)c1ccccc1NCc1ccncc1,Potency,[1],inactive
same,Potency,[2],inactive
same,Potency,[3],inactive
same,Potency,[4],inactive
same,Potency,[5],inactive
same,Potency,C33A,inactive
same,Potency,CASKI,inactive
same,Potency,HeLa,inactive
same,Potency,JEG-3,inactive
same,Potency,OV90,inactive
CN(C)CC(=O)Nc1ccc2[nH]c(=O)c3ccccc3c2c1,Potency,[1],inactive
same,Potency,[2],inactive
same,outcome,[6],inactive
same,Potency,[7],20.5 µM (active)
same,Potency,[8],23 µM (active)
same,Potency,[3],inactive
same,Potency,[4],inactive
same,Potency,[5],inactive
same,Potency,C33A,inactive
same,Potency,CASKI,inactive
same,Potency,Es-2,inactive
same,Potency,HeLa,inactive
same,Potency,JEG-3,inactive
same,Potency,OV90,inactive
same,Potency,Tov112D,inactive
C=C1C(=O)O[C@@H]2C[C@@]3(C)CCC[C@H](C)C3=C[C@H]12,Potency,[11],14.6 µM (active)
same,Potency,[1],inactive
same,Potency,[2],inactive
same,outcome,[6],inactive
same,Potency,[7],14.5 µM (active)
same,Potency,[8],12.9 µM (active)
same,Potency,[9],inactive
same,Potency,[12],inactive
same,Potency,[3],inactive
same,Potency,[4],inactive
same,Potency,[5],inactive
same,Potency,C33A,inactive
same,Potency,CASKI,inactive
same,Potency,HeLa,inactive
same,Potency,Hek293T,inactive
same,Potency,JEG-3,inactive
same,Potency,OV90,inactive
same,Potency,Tov112D,inactive
CC(=O)Nc1ccc(C(=O)Nc2ccccc2N)cc1,Potency,[1],inactive
same,Potency,[2],inactive
same,outcome,[6],inactive
same,Potency,[7],3.55 µM (active) and 3.72 µM (active)
same,Potency,[8],2.82 µM (active) and 3.72 µM (active)
same,Potency,[9],inactive
same,Potency,[12],inactive
same,Potency,[3],inactive
same,Potency,[4],inactive
same,Potency,[5],inactive
same,Z-AUC,[10],-0.302 (inactive)
same,Z-AUC,[10]; [13],-0.636
same,Z-AUC,[10]; measured here: PEO4 Z-AUC,-0.146
same,Potency,C33A,inactive
same,Potency,CASKI,inactive
same,Potency,OV90,3.98 µM (active)
same,Potency,Tov112D,inactive
CC(C)n1cnc2c(Nc3cccc(Cl)c3)nc(NCCO)nc21,Potency,[11],14.6 µM (active)
same,Potency,[1],inactive
same,Potency,[2],inactive
same,outcome,[6],inactive
same,Potency,[7],11.5 µM (active)
same,Potency,[8],8.17 µM (active)
same,Potency,[9],inactive
same,Potency,[12],inactive
same,Potency,[3],inactive
same,Potency,[4],inactive
same,Potency,[5],inactive
same,Potency,C33A,inactive
same,Potency,CASKI,inactive
same,Potency,Es-2,inactive
same,Potency,HeLa,inactive
same,Potency,Hek293T,inactive
same,Potency,JEG-3,inactive
same,Potency,OV90,inactive
same,Potency,Tov112D,inactive
CC1=CC(=O)[C@@]2(C(C)C)C[C@@H]12,Potency,[1],2.51 µM (active)
same,Potency,[2],3.16 µM (active)
same,outcome,[6],inactive
same,Potency,[9],inactive
same,Potency,[12],inactive
same,Potency,[3],inactive
same,Potency,C33A,inactive
same,Potency,CASKI,inactive
same,Potency,Es-2,inactive
same,Potency,OV90,inactive
same,Potency,Tov112D,inactive
CCC(=O)c1cc(-c2ccc(Cl)cc2)n(-c2ccc(S(N)(=O)=O)cc2)c1C,Potency,[1],inactive
same,Potency,[2],inactive
same,outcome,[6],inactive
same,Potency,[7],23 µM (active)
same,Potency,[8],16.3 µM (active)
same,Potency,[9],inactive
same,Potency,[12],inactive
same,Potency,[3],inactive
same,Potency,[4],inactive
same,Potency,[5],inactive
same,Potency,C33A,inactive
same,Potency,CASKI,inactive
same,Potency,Es-2,inactive
same,Potency,HeLa,inactive
same,Potency,Hek293T,inactive
same,Potency,JEG-3,inactive
same,Potency,OV90,inactive
same,Potency,Tov112D,inactive
CN(C)CCCNc1nc(CN2CCN(C(c3ccc(Cl)cc3)c3ccc(Cl)cc3)CC2)nc2ccccc12,Potency,[1],inactive
same,Potency,[2],inactive
same,outcome,[6],inactive
same,Potency,[7],9.16 µM (active)
same,Potency,[8],7.28 µM (active)
same,Potency,[12],inactive
same,Potency,[3],inactive
same,Potency,[4],inactive
same,Potency,[5],inactive
same,Potency,C33A,inactive
same,Potency,CASKI,inactive
same,Potency,Es-2,inactive
same,Potency,HeLa,inactive
same,Potency,Hek293T,inactive
same,Potency,JEG-3,inactive
same,Potency,Tov112D,inactive
C[C@H](NC(=O)C(C)(C)Oc1ccc(C(F)(F)F)cn1)[C@@H](Cc1ccc(Cl)cc1)c1cccc(C#N)c1,Potency,[11],14.6 µM (active)
same,Potency,[1],inactive
same,Potency,[2],inactive
same,outcome,[6],inactive
same,Potency,[7],16.3 µM (active)
same,Potency,[8],20.5 µM (active)
same,Potency,[9],inactive
same,Potency,[12],inactive
same,Potency,[3],inactive
same,Potency,[4],inactive
same,Potency,[5],inactive
same,Potency,C33A,inactive
same,Potency,CASKI,inactive
same,Potency,Es-2,inactive
same,Potency,JEG-3,inactive
same,Potency,OV90,inactive
same,Potency,Tov112D,inactive
COc1cccc(NC[C@@H](O)Cn2c3ccc(Br)cc3c3cc(Br)ccc32)c1,Potency,[11],23.1 µM (active)
same,Potency,[1],44.7 µM (active)
same,outcome,[6],inactive
same,Potency,[9],inactive
same,Potency,[3],inactive
same,Potency,[5],inactive
same,Potency,C33A,inactive
same,Potency,CASKI,inactive
same,Potency,Es-2,inactive
same,Potency,Hek293T,inactive
same,Potency,JEG-3,inactive
same,Potency,Tov112D,inactive
